Data: ChEMBL document CHEMBL4513216, “Probing the Open Global Health Chemical Diversity Library for Multistage-Active Starting Points for Next-Generation Antimalarials” (ACS Infect Dis, 2020)
Among all 68,000 compounds or so, about 2,700 (4%) showed an effect of 50% or more. The full list was thinned out, with strong results kept by preference.

What follows are compounds tested on Plasmodium berghei (assay: Screen against P. berghei liver stage (PbLuc), transformed with Luciferase, at 2uM). Details: tested at 2 uM.
Type: functional, HepG2

Structure (SMILES)	INHIBITION [%]
CCCS(=O)(=O)N1CCC(n2nc(-c3cc(C)oc3C)ccc2=O)CC1	-17.72
CN(Cc1csc(-c2cccs2)n1)Cc1cccnc1N	27.47
CC(=O)N1CCC(Oc2ccc(Cl)cn2)CC1	64.16
COc1ccc(CN2CCn3cc(CN4CCCCC4)nc3C2)cc1	-5.87
Cc1cccc(CN2C[C@@H]3COC[C@]3(CNC(=O)C3CC3)C2)c1	-2.81
CCc1nc(CN2CCCN(C(=O)C3CCC3)CC2)cs1	23.86
Cc1ccoc1C(=O)N1C[C@@H](OCC2CC2)[C@H]2OCCC[C@H]21	8.25
CC(C)NC(=O)c1nnn(-c2ccccc2)c1C1CC1	2.31
COc1cc(C(=O)N2CCCC2CC(=O)c2cnn(C)c2)ccc1F (configuration not stated)	64.2
Cc1nc(C)n(CC2CN(CCCc3ccccc3)CCO2)n1 (configuration not stated)	40.72
Cc1ccc(C(C)NC(=O)Cc2c(C)nc3c(c2C)c(=O)[nH]n3C)o1 (configuration not stated)	-30.5
COc1cc(S(=O)(=O)N2CCCc3ccccc32)cc(C(=O)O)c1OC	56.72
CC(NC(=O)c1sccc1C1CC1)c1ccc2c(c1)CC(=O)N2 (configuration not stated)	51.14
COC(=O)CCNC(=O)c1ccc(OCc2ccccc2)nc1	-45.68
CCn1ccc2cc(NC(=O)CC3CCCO3)ccc21 (configuration not stated)	-73.93
c1cc(-c2noc([C@@H]3CCCN3C3CCC3)n2)cc(N2CCCC2)n1	23.81
COCCN(Cc1ccoc1)S(=O)(=O)c1ccc(OC)c(Cl)c1	1.04
Cc1noc(CCCC(=O)Nc2cc(C(F)(F)F)c[nH]c2=O)n1	-30.49
Fc1ccc(CN2CCC(c3nccnc3-n3ccnc3)CC2)cc1	16.87
Cc1cc(CNCC2Cn3nnc(C)c3CO2)oc1C (configuration not stated)	26.42
Cc1nc(NCCC23CCCN2CCC3)cc(C2CCCNC2)n1 (configuration not stated)	55.66
O=C(CCc1ccc(C(F)(F)F)cc1)N1CCCS1(=O)=O	-24.72

Structure (SMILES)	INHIBITION [%]
NC(=O)NCCC(=O)N1CCC(c2cc(Cc3ccccc3)n[nH]2)CC1	42.27
CCN(Cc1ccncc1)CC1(O)CCN(C(=O)c2cnn(C)c2)C1 (configuration not stated)	52.82
CC(C)NC(=O)c1nnn(-c2ccc(F)cc2)c1C1CC1	3.89
O=C(NC1CC1)C1CCN(c2nc3nc[nH]c(=O)c3s2)CC1	20.16
CN(CCc1ccccc1)Cc1c(C2CCNCC2)[nH]c2ncccc12	2.56
Cn1ccnc1CN1CCN(CC(O)c2ccc(F)c(F)c2)CC1 (configuration not stated)	56.67
CCc1nc(CN(C)c2nccc(N3CCCC(O)C3)n2)no1 (configuration not stated)	11.38
Cc1ccc2c(c1)C(=O)NCC1(CCN(C(=O)c3ccccn3)CC1)O2	38.12
OC1(CNC2CCN(c3ccccn3)CC2)CCc2ccccc21 (configuration not stated)	29.13
Cn1nccc1-c1nc2c(cc1C(=O)O)CCN(CC1CC1)CC2	52.66
CN(C)S(=O)(=O)N1CC[C@]2(C[C@H](OCc3ccncc3)CO2)C1	9.65
CCc1ccsc1C(=O)N(C)CCc1ccncc1	70.66
O=S(=O)(c1ccc2c(c1)OCCO2)N1CCc2ccccc2C1	50.57
Cn1ccnc1CN1CCCC2(CCN(CC3CCCO3)CC2)C1 (configuration not stated)	26.46
CCc1nc2n(n1)CC(NCc1cc(OC)c3c(c1)OCO3)CC2 (configuration not stated)	40.24
CSCCC(C)(O)CNS(=O)(=O)Cc1cccc(C)c1 (configuration not stated)	-40.82
O=C(NC1CC1)[C@H]1C[C@H]2OCC[C@H]2N(Cc2ccc3ccccc3n2)C1	0.91
CC(Cn1cccn1)n1cnc2ccc(F)cc2c1=O (configuration not stated)	32.71
O=C(CNC(=O)c1c(F)cccc1Cl)Nc1ccc(F)cn1	67.28
Cc1nn(-c2ccccc2)cc1C(=O)N1CCCC(n2cccn2)C1 (configuration not stated)	11.1
CCOCc1nc2c(c(N3CCCn4nc(C)cc4C3)n1)CCNCC2	-31.55
N#CCCCOc1cccc(CN2CCCC2c2ccc[nH]2)c1 (configuration not stated)	-61.99

Structure (SMILES)	INHIBITION [%]
Cc1oc(C(=O)O)cc1S(=O)(=O)Nc1ccc(Cl)c(Cl)c1	16.79
O=C(CCCC(=O)NCc1cccc(Br)c1)NCCN1CCCC1	-32.11
CCS(=O)(=O)NCc1nc(C)cc(N2CCCC2)n1	53.61
CC(CC(=O)O)CC(=O)Nc1sc2c(c1C(N)=O)CCc1ccccc1-2 (configuration not stated)	-0.22
FC(F)C(F)(F)COCc1ncnn1-c1ccc2c(c1)OCO2	57.34
Cc1nc(CN2CCOCC23CCN(c2ccc(C#N)cc2)CC3)cs1	-30.38
C[C@@H]1C[C@@H]2CCN(Cc3ccccn3)C[C@H]2O1	2.98
CC(C)Cc1nc(CCn2cncn2)n(-c2ccc3c(c2)OCCO3)n1	61.14
Cc1ccc2c(c1)C(=O)NCC1(CCN(Cc3ccccc3)CC1)O2	34.9
O=C(c1ccno1)N1CCO[C@]2(CCC[C@@H]2COCc2ccncc2)C1	64.99
COc1ccccc1NC(=O)c1[nH]nc(C(C)C)c1Br	-2.93
COCc1nc(C(=O)N2CCCCC2Cn2cc(C)cn2)cs1 (configuration not stated)	29.71
CN(C)CCOCc1nnc2n1CCN(Cc1ccsc1)C2	20.2
CCS(=O)(=O)N1CCOC(CCCc2ccccc2)C1 (configuration not stated)	1.94
CS(=O)(=O)CCC(=O)N(CCc1cccc(F)c1)C1CC1	29.22
N#Cc1cccnc1N1CCCN(C(=O)CCc2cccs2)CC1	10.1
COc1nc2c(cc1C(=O)N1C[C@H](N)C[C@H]1C(=O)NC(C)C)CCC2	43.8
CN(Cc1ccco1)Cc1cnc2n1CCN(S(C)(=O)=O)CC2	9.1
COc1ccc(Cl)cc1NC(=O)CCNc1ccc(C#N)cn1	9.27
O=C(c1csnn1)N1CCc2[nH]nc(COc3cccc(Cl)c3)c2C1	47.89
COCC(=O)N1C[C@H]2CNC[C@@]2(C(=O)NCc2c(C)noc2C)C1	1.8
O=C(O)c1ccccc1-n1cnc(CN2CCc3ccccc32)c1	-26.26

Structure (SMILES)	INHIBITION [%]
Cc1ccc(C(C)NC(=O)N2CCCN(CC(F)F)CC2)s1 (configuration not stated)	9.27
Cc1cnn(CC2CN(c3nnc(C)c(C)c3C#N)CCO2)c1 (configuration not stated)	54.2
CC(C)Nc1cc(N2CCC(n3cc(C4CC4)nn3)CC2)ncn1	-46.8
Cc1nc(C(=O)N2CCCCC2c2ccc(CN(C)C)cc2)c(C)o1 (configuration not stated)	46.21
CNC(=O)C(C)(C)N1CCC[C@H]1C(=O)NC(C)(C)C	30.4
Cc1occc1C(=O)N1CCC2(CC1)C(c1cnn(C)c1)CC(=O)N2C (configuration not stated)	-41.72
Cc1n[nH]c(C)c1C1CCCN1C(=O)c1cc(Br)c[nH]1 (configuration not stated)	56.21
CSC1(CNC(=O)NC(C)c2ccc(F)c(F)c2)CCOCC1 (configuration not stated)	-90.61
Cc1ccc(NC(=O)N2CC(C(=O)NC(C)C)C3(CCOCC3)C2)cc1 (configuration not stated)	33.65
Cc1cc(CNCc2c(C)nn(C)c2N2CCOCC2)no1	65.77
O=C(COCC1CC1)N1CCCC(n2cncn2)C1 (configuration not stated)	62.46
O=C(c1ccncn1)N1CCC[C@]2(C[C@H](OCC3CC3)CO2)C1	16.78
O=C(O)c1cc2c(nc1-c1ccncc1)CCN(C1CCOC1)CC2 (configuration not stated)	-6.71
Cc1nc(CN(C)c2nccc(N(C)C)n2)cs1	-13.89
OC(CNCc1nnc2ccccn12)c1ccc2c(c1)OCO2 (configuration not stated)	31.54
COc1cc(C(=O)N2CCCS2(=O)=O)ccc1C	9.9
CCC(NC(=O)c1cnc(N(C)C)nc1C)c1ccc(S(C)(=O)=O)cc1 (configuration not stated)	70.81
Fc1ccc(N2CCOC3(COCCN(c4ncccn4)C3)C2)cc1 (configuration not stated)	26.31
Cc1ccc(N2CC[C@@H]3CN(Cc4cc[nH]n4)C[C@@H]3C2)nn1	27.95
COCCn1cc2c(n1)C(CNS(C)(=O)=O)OCC2 (configuration not stated)	35.07
Cc1cnc(N2CCC3(CC2)CN(c2ccsc2)C(=O)CO3)nc1	-38.48
Cc1ccccc1C(C(=O)N(C)Cc1cnn(C)c1)N(C)C (configuration not stated)	-15.75

Structure (SMILES)	INHIBITION [%]
CC(=O)N1CCC(NC(=O)c2cc(Cl)ccc2-n2cnnn2)CC1	53.19
O=C1CCC2(CCCN(C(=O)Cc3ccccn3)C2)N1 (configuration not stated)	29.85
CN(Cc1cn2c(n1)CN(CC1CCOC1)CC2)Cc1ccco1 (configuration not stated)	-0.38
NC(=O)c1ccc(CN2CCCC(N3CCCCCC3)C2)cc1 (configuration not stated)	9.8
COc1ccccc1OCC(=O)N1C[C@@H]2CN(C)CCO[C@@H]2C1	32.04
CC(C)NC(=O)[C@@H]1C[C@H]2OCC[C@H]2N(Cc2ccc3ccccc3n2)C1	9.69
CN1CCN(C(=O)c2n[nH]c3c2CN(C2CCOCC2)CC3)CC1	36.44
Cc1cnn(CCNCC(=O)Nc2ccc(Cl)cn2)c1	-1.56
COCCN1CCCC(O)(CN2CCN(Cc3ccncc3)CC2)C1=O (configuration not stated)	15.73
Cc1[nH]n(C)c2nc(=O)cc(C(F)(F)C(F)(F)F)c1-2	-69.92
COc1cc(CN2CCCCCC2c2cccs2)cc(OC)c1O (configuration not stated)	50.46
Cc1ccc(N2CCCC(NCCCS(C)(=O)=O)C2)nn1 (configuration not stated)	-15.77
N#CCCn1cnc2c(F)cc(Br)cc2c1=O	-23.16
Cc1nc(CNC(=O)NCCc2ccc(N(C)C)cc2)cs1	12.88
Cc1ccc(-c2cn[nH]c2C2CCCN(c3ccnc(C)n3)C2)cc1 (configuration not stated)	-8.3
CCc1cc(N2CCC(n3cc(C(=O)NCC(C)C)nn3)CC2)ncn1	-71.68
COc1ccc(NC(=O)C2CC(=O)n3cnnc3S2)cc1 (configuration not stated)	6.05
Cc1nc(N2CCOCC2)nc2c1CCN(C(=O)C1CCCCC1)CC2	36.99
O=C(C1CC(=O)N(c2ccccc2Br)C1)N1CCCCCC1 (configuration not stated)	57.51
